Test in all cases: NCI-60 one-dose screen, 48 h (100 = growth as untreated, 0 = no growth, -100 = all killed)
Common to all, as to settings: 10 µM unless noted

The test system of assay [1] is NCI-H23 lung.
Assay [2] relates to NCI-H226 lung.
Assay [3] relates to NCI-H322M lung.
Assay [4] deals with HOP-62 NSCLC.
Assay [5] relates to NCI-H460 lung.
Assay [6] has as its system HOP-92 NSCLC.
The subject of assay [7] is NCI-H522 lung.
The test system of assay [8] is A549/ATCC NSCLC.
For assay [9], the system named is 786-0 renal.
In assay [10] the test system is COLO 205 colon.
For assay [11], the system named is DU-145 prostate.
Assay [12] deals with K-562 leukemia.
Assay [13] concerns MALME-3M melanoma.
The test system of assay [14] is MDA-MB-231 breast.
Assay [15] has as its system RXF 393 renal.
The test system of assay [16] is SF-268 CNS.
Assay [17] relates to SF-295 CNS.
Assay [18] concerns SF-539 CNS.
Assay [19] deals with UACC-257 melanoma.
Assay [20] relates to M14 melanoma.

Several values for one entry are separate records, joined by “and”; a condition that tells them apart may be missing. Equal entries are not always repeated. About 83,000 compounds went through this panel and 20% of them were active in at least one assay; those are over-represented in the sample as a whole.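 Growth was measured after 48 h exposure to one concentration of compound in 96-well plates. Values under 10 count as active.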 Activity calls are given as the source filed them.

With `CCCn1nc(C(=O)N2CCCCC2)c2c1CCC(N1CCC(c3ccncc3)CC1)C2` (stereo not given), the growth was 105% (inactive) in [1]; 116% (inactive) in assay [2]; 108% (inactive) in assay [3]; 113% (inactive) in [4]; 110% (inactive) in assay [5]; 111% (inactive) in assay [6]. Also, the growth in assay [7] was 90.5% (inactive); in assay [8] it was 102% (inactive); in assay [9], 101% (inactive); in assay [10], 115% (inactive); in assay [11], 105% (inactive); in assay [12] it was 101% (inactive). Also, the growth is 115% (inactive) in assay [13]; 118% (inactive) in assay [14]; 117% (inactive) in assay [15]; 97% (inactive) in [16]; 106% (inactive) in assay [17]; 107% (inactive) in assay [18]. Moreover, the growth in [19] is 102% (inactive); in assay [20], 97.3% (inactive).
On to `O=C([C@H]1C[C@H]1c1ccc(S(F)(F)(F)(F)F)cc1)N1CCN(c2cc(Cl)ccc2C(F)(F)F)CC1`, for which the growth was 91.2% (inactive) in assay [1]; 75.7% (inactive) in assay [2]; 90.1% (inactive) in [3]; 102% (inactive) in assay [4]; 95.6% (inactive) in assay [5]; 88.3% (inactive) in [6]. Further, the growth in assay [7] was 70.7% (inactive); in [8], 81.5% (inactive); in assay [9] it was 89.3% (inactive); in assay [10], 101% (inactive); in assay [11] it was 104% (inactive); in assay [12], 74.2% (inactive). Also, the growth in [13] was 89.7% (inactive); in assay [14], 97.2% (inactive); in assay [15], 91.8% (inactive); in assay [16], 90.2% (inactive); in assay [17] it was 92.6% (inactive); in assay [18], 107% (inactive). The growth was 94.9% (inactive) in assay [19] and 90.7% (inactive) in assay [20].
Turning to `O=C1/C(=C/c2ccccc2[N+](=O)[O-])Cc2ccccc21`, the growth was 22.6% (inactive) and 59.2% (inactive) in [1]; 19.4% (inactive) in assay [2]; 65.2% (inactive) and 71.3% (inactive) in [3]; 57.6% (inactive) and 32.8% (inactive) in assay [4]; 7.04% (active) and 23.6% (inactive) in assay [5]; 51.9% (inactive) and 77.4% (inactive) in assay [6]. Further, the growth is -88.7% (active) and -87.5% (active) in [7]; 41.4% (inactive) and -6.77% (active) in [8]; 45% (inactive) and 26.5% (inactive) in assay [9]; -74.9% (active) and 18.5% (inactive) in assay [10]; 32.7% (inactive) and 41.5% (inactive) in assay [11]; 10.5% (inactive) and 6.16% (active) in [12]. Besides, the growth is 23.7% (inactive) and 60.2% (inactive) in assay [13]; -9.95% (active) and 31.3% (inactive) in assay [14]; -4.67% (active) and -0.599% (active) in assay [15]; 66% (inactive) and 42.8% (inactive) in assay [16]; 23% (inactive) and 28.3% (inactive) in assay [17]; 24.2% (inactive) and 34.3% (inactive) in [18]. For the same molecule, the growth in assay [19] is 64.4% (inactive) and 71.8% (inactive); in [20] it was 42.7% (inactive) and 57.8% (inactive).
In the case of `CC(=O)N1N=C(c2ccc(Nc3nc(Nc4ccc(F)cc4)nc(Nc4ccc(F)cc4)n3)cc2)CC1c1ccccc1` (stereo not given), the growth in assay [1] is 90% (inactive); in assay [2], 102% (inactive); in assay [3], 92.5% (inactive); in assay [4] it was 85.9% (inactive); in assay [5], 92.3% (inactive); in assay [6] it was 58.3% (inactive). Further, the growth was 89.4% (inactive) in assay [7]; 86.4% (inactive) in assay [8]; 78.5% (inactive) in assay [9]; 68.5% (inactive) in assay [10]; 116% (inactive) in [11]; 80.1% (inactive) in assay [12]. For the same molecule, the growth in assay [13] was 76.2% (inactive); in assay [14], 80.1% (inactive); in [15], 60.6% (inactive); in assay [16], 86.1% (inactive); in assay [17] it was 132% (inactive); in assay [18] it was 110% (inactive). In addition, the growth in [19] is 108% (inactive); in [20] it was 85% (inactive).
As to `N#CC(Cc1cccc2ccccc12)c1cc2ccccc2[nH]1` (stereo not given), the growth in [1] is 85% (inactive); in assay [2], 83.1% (inactive); in assay [3] it was 84.8% (inactive); in [4], 78.4% (inactive); in [5] it was 99.8% (inactive); in [6] it was 55.6% (inactive). Further, the growth in assay [7] is 75.5% (inactive); in [8], 89.5% (inactive); in assay [9], 95.3% (inactive); in [10] it was 105% (inactive); in [11] it was 103% (inactive); in [12] it was 86.6% (inactive). The growth was 81.9% (inactive) in assay [13]; 81.4% (inactive) in assay [14]; 87.8% (inactive) in assay [15]; 89.3% (inactive) in [16]; 95.9% (inactive) in [17]; 102% (inactive) in assay [18]. For the same molecule, the growth was 93.9% (inactive) in assay [19] and 82.6% (inactive) in assay [20].
In the case of `CCOC(=O)n1cc(-c2nonc2-c2cn(C)c3ccc(OC)cc23)c2cc(F)ccc21`, the growth was 76.1% (inactive) in assay [1]; 78.3% (inactive) in [2]; 67.4% (inactive) in [3]; 72.6% (inactive) in assay [4]; 80.6% (inactive) in assay [5]; 71.4% (inactive) in [6]. In addition, the growth is 74.4% (inactive) in [7]; 56.5% (inactive) in assay [8]; 93.9% (inactive) in assay [9]; 90.9% (inactive) in [10]; 92.7% (inactive) in assay [11]; 67.7% (inactive) in assay [12]. The growth is 81.9% (inactive) in assay [13]; 71.4% (inactive) in assay [14]; 89.6% (inactive) in assay [15]; 83.1% (inactive) in [16]; 60.8% (inactive) in assay [17]; 86.1% (inactive) in [18]. Besides, the growth in assay [19] is 74.5% (inactive); in [20], 83.9% (inactive).
With `OCCN1CCN(c2cc(-c3cccc(OC(F)(F)F)c3)nc3ccc(N4CCCC4)cc23)CC1`, the growth is 74.4% (inactive) in [1]; 70.1% (inactive) in assay [2]; 80% (inactive) in assay [3]; 48.4% (inactive) in [4]; 11.3% (inactive) in assay [5]; 34.1% (inactive) in assay [6]. Also, the growth in assay [7] is 66.4% (inactive); in assay [8], 36.2% (inactive); in assay [9], 63.1% (inactive); in assay [10] it was -18.8% (active); in [11] it was 58% (inactive); in [12], -10.2% (active). Besides, the growth in assay [13] is 34.6% (inactive); in [14] it was 58.2% (inactive); in [15], 51% (inactive); in assay [16] it was 66.6% (inactive); in assay [17] it was 72.5% (inactive); in assay [18], 66.4% (inactive). The growth in assay [19] is 65.2% (inactive); in assay [20], 27.5% (inactive).

The values above are taken from PubChem BioAssay (NCI).
